# From PubChem BioAssay (NCI)
# Compounds without any hit were thinned out: in the full panel of roughly 79,000, 15% have a hit. Unmarked numbers belong to inactive results. Active and inactive are the calls of the source. Rule as the data show it: active = growth inhibition above about 70%; inactive = the rest.
# Assay: NCI Yeast Anticancer Drug Screen. Data for the cln2 rad14 strain (AID 165);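 also: 0% = growth equal to vehicle treated cultures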
# Settings: S. cerevisiae cln2 rad14 strain, active compounds read high
# Experimental: Growth inhibition of yeast strains with defined genetic alterations is measured as a screen for potential anti-cancer activity. Selected strains with alterations in DNA damage repair or cell cycle control were exposed to compounds and growth inhibition was measured relative to vehicle treated controls. The strain used in this assay is cln2 rad14
# [1] = at 5.0 µM (retest, dose inferred, filed as 0.5)
# [2] = at 50.0 µM (retest, dose inferred, filed as 5.0)
SMILES,growth inhibition [1] [%],growth inhibition [2],growth inhibition (at 50.0 µM)
O=C(CC(=O)c1ccccc1)CC1(O)CCCCC1,-9,14%,50.4%
CCCCCCCCCCCCCCCCCCn1[se]c2ccccc2c1=O,15,15%,59.1%
COc1ccc(CC[N+]2(C)COc3cc4oc(=O)cc(C)c4cc3C2)cc1OC (configuration not stated),-21,9%,34.6%
CCOC(=O)C(C(=O)OCC)C1(c2ccccc2)OC(=O)c2ccccc21 (configuration not stated),-1,17%,19.1%
COc1ccc2c(c1)C(=O)C(Br)CC2 (configuration not stated),26,92% (active),32%
O=C1NC(=O)/C(=C/C=C/c2ccccc2)S1,27,63%,77.4% (active)
CC(C(=O)O)c1c(-c2ccccc2)ccc2ccccc12 (configuration not stated),-8,12%,52.1%
C[C@]12CCC3[C@@H](CC[C@@H]4c5nonc5CC[C@]34C)C1CCC(=O)N2 (some centres not stated),7,13%,-3.6%
CC(C)/C(Cl)=N\OC(=O)Nc1ccc(S(N)(=O)=O)cc1,21,33%,45%
O=C(O)c1ccccc1Cc1ccc2c(c1)Cc1ccccc1-2,-19,88% (active),71.2% (active)
CCOC(=O)c1ccc([N+](=O)[O-])o1,-1,11%,28.3%
O=C1NN(C2=NNC3(C(=O)N2)c2ccccc2-c2ccccc23)C(c2ccccc2)=N/C1=C/c1ccc(O)cc1,-6,21%,7%
O=C(O)CSc1nc(-c2ccccc2)c(-c2ccccc2)n1-c1ccccn1,18,4%,61.8%
CC(C)C1(c2ccccc2)C(=O)c2ccccc2C1=O,2,10%,68.2%
